Source: PubChem BioAssay (EPA / NIEHS)
Inconclusive results are not listed. The source made the active and inactive calls. Rule for the calls, unless noted: active = hit-call score of the fitted dose curve at least 0.9, where 1 is the maximum; inconclusive = response in the unintended direction; inactive = score below 0.9.

Experiments:
PGR (gene 5241) [1] = target: PGR (gene 5241) (UniProt P06401); experiment: TOX21_PR_BLA_Followup_Agonist_ratio: Tox21 HEK293 Progesterone Receptor (PR) Agonism Beta-lactamase Follow-Up Assay, Ratio (AID 2283933)
Summary of the method: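 PR-UAS-bla HEK293T cells (GAL4-UAS beta-lactamase reporter) in medium with 2% charcoal-stripped FBS received compounds after 6 hr at 37C, then incubated 16 hr. LiveBLAzer FRET substrate added, 2 hr room temperature; cleaved/uncleaved (ch2/ch1) ratio fitted upward versus DMSO.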

PGR (gene 5241) [2] = target: PGR (gene 5241) (UniProt P06401); experiment: TOX21_PR_BLA_Followup_Antagonist_ratio: Tox21 HEK293 Progesterone Receptor (PR) Antagonism Beta-lactamase Follow-Up Assay, Ratio (AID 2283934)
Summary of the method: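 PR-UAS-bla HEK293T cells in medium with 2% charcoal-stripped FBS were treated with compounds plus 1 nM (final) promegestone (R5020) for 16 hr at 37C. LiveBLAzer B/G FRET substrate was then added for 2 h at room temperature; signal is cleaved/uncleaved substrate ratio versus DMSO.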

[3] = TOX21_PR_BLA_Followup_Agonist_viability: Viability Assessment in the Tox21 HEK293 Progesterone Receptor (PR) Agonism Beta-lactamase Follow-Up Assay (AID 2283935);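 note: signal loss means lower viability so actives are cytotoxic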
Summary of the method: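 PR-UAS-bla HEK293T cells in 2% charcoal-stripped FBS medium, compound added after 6 hr plating, 16 hr at 37C/5% CO2. After bla FRET read, CellTiter-Glo added; luminescence read after 30 min at room temperature; signal loss marks cytotoxicity.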

[4] = TOX21_PR_BLA_Followup_Antagonist_viability: Viability Assessment in the Tox21 HEK293 Progesterone Receptor (PR) Antagonism Beta-lactamase Follow-Up Assay (AID 2283936);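 note: hits lower the luminescence signal meaning cytotoxicity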
Summary of the method: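 PR-UAS-bla HEK293T cells (3,000/well, 2% charcoal-stripped FBS) given compound plus R5020 agonist, 16 h at 37C. CellTiter-Glo added after bla read, 30 min at room temperature; luminescence loss indicates cytotoxicity.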

PGR (gene 5241) [5] = target: PGR (gene 5241) (UniProt P06401); experiment: TOX21_PR_LUC_Followup_Agonist: Tox21 HEK293 Progesterone Receptor (PR) Agonism Luciferase Follow-Up Assay (AID 2283937; active = hit-call score of the fitted dose curve at least 0.9, where 1 is the maximum; inactive = score below 0.9)
Summary of the method: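 HEK293-PR-A-luc cells, pre-cultured 5 days in medium with 10% charcoal-stripped FBS, were seeded at 3,000 cells/well, rested 5 h at 37C, then exposed to compounds 16 h at 37C; luciferase read by ONE-Glo luminescence after 30 min.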

PGR (gene 5241) [6] = target: PGR (gene 5241) (UniProt P06401); experiment: TOX21_PR_LUC_Followup_Antagonist: Tox21 HEK293 Progesterone Receptor (PR) Antagonism Luciferase Follow-Up Assay (AID 2283938);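 note: curve fitted upward as signal gain over DMSO baseline despite antagonist label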
Summary of the method: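 HEK293-PR-A-luc cells, 3,000/well, preincubated 5 h at 37C before compound addition in DMSO; 16 h compound exposure at 37C. ONE-Glo luciferase luminescence read after 30 min at room temperature, fitted relative to DMSO baseline.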

[7] = tested on: Thyroperoxidase (TPO), gene 54314; experiment: CCTE_Simmons_AUR_rTPO: CCTE's Amplex UltraRed Assay for Thyroperoxidase (TPO) Inhibition, Simmons Lab (AID 2283662)
Summary of the method: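 Rat thyroid microsomes (5 ug protein) with 25 uM Amplex UltraRed and 300 uM H2O2 in 200 mM phosphate buffer, 30 min at 37C in dark; fluorescence 544/590 nm. Eight concentrations, 5 nM–87.5 uM final, 0.5% DMSO, triplicate biological replicates.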

[8] = CCTE_Simmons_CellTiterGLO_HEK293T: Viability Assessment in CCTE's Assays for Thyroperoxidase (TPO) Inhibition, Simmons Lab (AID 2283665)
Summary of the method: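 HEK293T cells in DMEM with 1% FBS were dosed with 8 concentrations (5 nM–87.5 uM final, 0.5% DMSO) for 24 hr at 37C; ATP content was read by CellTiter-Glo luminescence, loss-of-signal versus DMSO, three biological replicates.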

[9] = target: Luciferin 4-monooxygenase (Photinus pyralis) (UniProt P08659); experiment: CCTE_Simmons_QuantiLum_inhib_2: CCTE's Firefly Luciferase Inhibition Assay, Simmons Lab (AID 2283767);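 note: potency for inhibitors that lower luciferase luminescence relative to DMSO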
Summary of the method: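 Recombinant firefly luciferase (5 ng/well, 200 mM potassium phosphate with 1 mg/ml BSA) was exposed to 8 concentrations from 5 nM to 87.5 uM (final, 0.5% DMSO) for 30 min at 37C in the dark. Loss of luminescence versus DMSO was read after injecting D-luciferin/ATP-analogue reagent.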

[10] = CCTE_Harrill_HTTr_Viability_MCF7: CCTE's 6-hour Cell Viability Assessment for the High-Throughput Transcriptomics (HTTr) Platform, in MCF-7 cells cultured in DMEM + 10% fetal bovine serum, Harrill Lab (AID 2284010; active = hit-call score of the fitted dose curve at least 0.9, where 1 is the maximum; inactive = score below 0.9)
Summary of the method: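 Membrane integrity was scored by high-content imaging of propidium iodide dye exclusion after a 6 h exposure across an eight-point dilution series. Data were fitted bidirectionally relative to DMSO as negative control and baseline.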

[11] = CCTE_Harrill_HTTr_Apoptosis_MCF7: CCTE's 6-hour Apoptosis Assessment for the High-Throughput Transcriptomics (HTTr) Platform, in MCF-7 cells cultured in DMEM + 10% fetal bovine serum, Harrill Lab (AID 2284011; active = hit-call score of the fitted dose curve at least 0.9, where 1 is the maximum; inactive = score below 0.9)
Summary of the method: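 MCF-7 cells in DMEM + 10% FBS exposed 6 h to chemicals over an eight-point dilution series. Caspase-3/7 activation imaged by high-content CellEvent Green staining; fitted bidirectionally versus DMSO.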

[12] = TOX21_PR_LUC_Followup_Antagonist_viability: Viability Assessment in the Tox21 HEK293 Progesterone Receptor (PR) Antagonism Luciferase Follow-Up Assay (AID 2283940)
Summary of the method: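 HEK293-PR-A-luc cells, precultured 5 days in assay medium with 10% charcoal-stripped FBS, were seeded at 3,000 cells/well, treated with compounds in DMSO for 16 h at 37C, and viability was read as cellular ATP by CellTiter-Glo luminescence.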

[13] = TOX21_PR_LUC_Followup_Agonist_viability: Viability Assessment in the Tox21 HEK293 Progesterone Receptor (PR) Agonism Luciferase Follow-Up Assay (AID 2283941);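 note: loss of signal means cytotoxicity so actives lower viability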
Summary of the method: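 HEK293-PR-A-luc cells, pre-cultured 5 days in 10% charcoal-stripped FBS, were seeded at 3,000 cells/well, rested 5 h at 37C, then given compound in DMSO for 16 h at 37C. Cellular ATP was read by CellTiter-Glo luminescence; signal loss indicates cytotoxicity.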

[14] = read-out: xenobiotic metabolism (CYP2C9), CYP2C9 (gene 1559); experiment: CLD_CYP2C9_6hr: CellzDirect (CLD) Gene Expression Assay for xenobiotic metabolism (CYP2C9) at 6 hours (AID 2283664)
Summary of the method: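 Primary human hepatocytes dosed daily with test chemicals at multiple concentrations; harvested at 6 h. CYP2C9 mRNA induction measured by qNPA chemiluminescence. Gain of signal fitted against 0.2% DMSO vehicle; cytotoxicity annotated from phase-contrast morphology.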

[15] = TOX21_TRB_BLA_Agonist_Followup_viability: Viability Assessment in the Tox21 Thyroid Hormone Receptor beta Agonism Beta-lactamase (BLA) Follow-Up Assay (AID 2283956)
Summary of the method: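 TRb-bla HEK293T cells (GAL4-DBD/human TRb LBD) in 2% charcoal-stripped FBS medium were exposed 18 h at 37C to 11 concentrations in triplicate. CellTiter-Glo ATP luminescence was read after 30 min at room temperature, with bidirectional fitting against DMSO.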

[16] = CCTE_Harrill_HTTr_Apoptosis_PRF_DMEM_12hr: (Pilot) CCTE's 12-hour Apoptosis Assessment for the High-Throughput Transcriptomics (HTTr) Platform, in MCF-7 cells cultured in phenol red-free DMEM + 10% charcoal-stripped fetal bovine serum, Harrill Lab (AID 2283985; active = hit-call score of the fitted dose curve at least 0.9, where 1 is the maximum; inactive = score below 0.9)
Summary of the method: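 MCF-7 cells in phenol red-free DMEM with 10% charcoal-stripped FBS, eight-point dilution series, 12 h exposure. Caspase-3/7 activation imaged by high content imaging with CellEvent Green reagent; bidirectional fit vs DMSO.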

[17] = ATG_M_32_XSP2: Attagene TRANS-FACTORIAL Multi-Species (XSP2) HepG2 Assay for M19 Transcription Factor (Internal Marker) (AID 2283826)
Summary of the method: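 HepG2 cells transiently transfected with GAL4-UAS reporter units; XSP2 panel included 3 nM 6-alpha-fluorotestosterone and 1.5 nM norgestrel for androgen receptor stimulation. Reporter mRNA read 24 h post-dosing by RT-PCR/capillary electrophoresis; fitted upward versus DMSO.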

[18] = target: Thyroid hormone receptor alpha (Rattus norvegicus) + Thyroid hormone receptor beta (Rattus norvegicus) (UniProt P18113+P63059); experiment: TOX21_TR_LUC_GH3_Antagonist_Followup: Tox21 GH3 Thyroid Hormone Receptor Antagonism Luciferase Follow-Up Assay (AID 2283942)
Summary of the method: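 Antagonist mode: GH3 cells seeded 1,500/well, compounds at 15 concentrations (92 uM to 5nM final) plus T3 at 1.0 nM final, 24 h at 37C. Luciferase read with ONE-Glo after 30 min at room temperature.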

THRA (gene 7067) = THRA (gene 7067) (UniProt P10827); experiment: TOX21_TRA_COA_Antagonist_Followup_ratio: Tox21 Thyroid Hormone Receptor alpha Antagonism through Coactivator Recruitment Follow-Up Assay, Ratio (AID 2283953)
Summary of the method: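 This follow-up to the GH3 luciferase screen checks specificity in a cell-free format. It measures SRC-2 coactivator peptide binding to TRα LBD by TR-FRET and scores loss of ratio signal relative to DMSO.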

[19] = target: Retinoic acid receptor RXR-alpha (Homo sapiens) (UniProt P19793); experiment: TOX21_TR_RXR_BLA_Antagonist_Followup_ratio: Tox21 Thyroid Hormone Receptor beta Retinoid X Receptor alpha (RXRa) Antagonism Beta-lactamase (BLA) Follow-Up Assay, Ratio (AID 2283972)
Summary of the method: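 RXRa-UAS-bla HEK293T cells, 2,500/well in phenol red-free DMEM with 2% charcoal-stripped FBS, 5 h attachment, then compounds (11 concentrations, triplicate) for 16 h at 37C; FRET-B/GCCF4-AM substrate 2 h RT; 460:530 nm ratio, loss of signal vs DMSO.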

[20] = TOX21_TR_RXR_BLA_Antagonist_Followup_viability: Viability Assessment in the Tox21 Thyroid Hormone Receptor beta Retinoid X Receptor alpha (RXRa) Antagonism Beta-lactamase (BLA) Follow-Up Assay (AID 2283979)
Summary of the method: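 RXRa-bla HEK293T cells (2,500/well, phenol red-free DMEM, 2% charcoal-stripped FBS) were attached 5 h, then exposed to compounds at 11 concentrations in triplicate for 16 h at 37C. Viability measured by CellTiter-Glo ATP luminescence, bidirectional fitting versus DMSO.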

Chain of PGR (gene 5241) (P06401 whole entry, looked up, the tested form may be a part): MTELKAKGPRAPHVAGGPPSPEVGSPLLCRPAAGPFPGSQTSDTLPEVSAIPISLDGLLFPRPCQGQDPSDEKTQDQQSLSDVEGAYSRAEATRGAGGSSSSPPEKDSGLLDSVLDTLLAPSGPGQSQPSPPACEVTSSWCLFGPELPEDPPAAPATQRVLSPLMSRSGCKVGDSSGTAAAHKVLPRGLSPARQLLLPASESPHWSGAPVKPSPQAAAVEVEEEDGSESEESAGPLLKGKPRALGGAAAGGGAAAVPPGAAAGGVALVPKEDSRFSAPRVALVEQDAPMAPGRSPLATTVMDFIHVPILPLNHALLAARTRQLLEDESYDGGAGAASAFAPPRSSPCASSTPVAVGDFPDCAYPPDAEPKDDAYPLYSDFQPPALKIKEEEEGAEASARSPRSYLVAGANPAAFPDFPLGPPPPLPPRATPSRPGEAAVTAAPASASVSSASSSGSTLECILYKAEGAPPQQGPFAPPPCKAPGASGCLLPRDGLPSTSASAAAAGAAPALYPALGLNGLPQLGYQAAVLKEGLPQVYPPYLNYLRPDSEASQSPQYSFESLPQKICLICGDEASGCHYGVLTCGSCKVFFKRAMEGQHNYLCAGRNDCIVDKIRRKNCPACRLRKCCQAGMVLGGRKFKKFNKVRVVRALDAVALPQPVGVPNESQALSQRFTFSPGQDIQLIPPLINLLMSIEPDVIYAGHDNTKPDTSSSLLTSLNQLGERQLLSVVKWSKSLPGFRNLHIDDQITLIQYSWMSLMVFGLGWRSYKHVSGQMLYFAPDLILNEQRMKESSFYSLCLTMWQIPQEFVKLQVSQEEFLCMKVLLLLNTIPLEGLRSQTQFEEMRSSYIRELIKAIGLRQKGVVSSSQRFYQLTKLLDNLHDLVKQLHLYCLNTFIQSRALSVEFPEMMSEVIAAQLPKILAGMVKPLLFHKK
Chain of Luciferin 4-monooxygenase (Photinus pyralis) (P08659 whole entry, looked up): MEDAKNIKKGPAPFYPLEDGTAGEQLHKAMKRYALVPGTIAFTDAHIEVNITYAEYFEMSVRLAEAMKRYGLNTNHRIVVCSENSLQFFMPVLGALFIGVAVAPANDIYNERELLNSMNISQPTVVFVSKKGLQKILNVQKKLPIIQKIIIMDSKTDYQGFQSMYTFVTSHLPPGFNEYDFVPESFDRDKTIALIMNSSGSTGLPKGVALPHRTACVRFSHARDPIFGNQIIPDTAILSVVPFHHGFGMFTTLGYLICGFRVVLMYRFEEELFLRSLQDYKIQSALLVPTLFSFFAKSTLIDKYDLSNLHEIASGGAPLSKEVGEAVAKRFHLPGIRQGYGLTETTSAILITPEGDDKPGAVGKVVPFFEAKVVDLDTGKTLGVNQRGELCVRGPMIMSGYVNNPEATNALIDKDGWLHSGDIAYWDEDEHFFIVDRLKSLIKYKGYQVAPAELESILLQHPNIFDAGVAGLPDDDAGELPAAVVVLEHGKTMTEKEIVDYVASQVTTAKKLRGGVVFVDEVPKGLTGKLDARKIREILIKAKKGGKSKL
Chain of Retinoic acid receptor RXR-alpha (Homo sapiens) (P19793 whole entry, looked up): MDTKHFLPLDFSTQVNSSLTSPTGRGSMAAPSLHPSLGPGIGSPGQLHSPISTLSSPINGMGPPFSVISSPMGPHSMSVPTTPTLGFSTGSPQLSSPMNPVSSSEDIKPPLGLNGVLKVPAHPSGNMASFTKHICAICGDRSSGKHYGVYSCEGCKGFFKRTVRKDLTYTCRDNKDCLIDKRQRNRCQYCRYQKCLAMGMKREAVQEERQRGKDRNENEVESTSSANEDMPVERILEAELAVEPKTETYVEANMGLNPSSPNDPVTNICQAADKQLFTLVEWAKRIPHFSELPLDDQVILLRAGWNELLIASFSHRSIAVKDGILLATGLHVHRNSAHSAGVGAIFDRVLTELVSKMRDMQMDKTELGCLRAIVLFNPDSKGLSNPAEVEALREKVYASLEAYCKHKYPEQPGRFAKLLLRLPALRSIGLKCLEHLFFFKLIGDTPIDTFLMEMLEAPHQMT
Chain of THRA (gene 7067) (P10827 whole entry, looked up, the tested form may be a part): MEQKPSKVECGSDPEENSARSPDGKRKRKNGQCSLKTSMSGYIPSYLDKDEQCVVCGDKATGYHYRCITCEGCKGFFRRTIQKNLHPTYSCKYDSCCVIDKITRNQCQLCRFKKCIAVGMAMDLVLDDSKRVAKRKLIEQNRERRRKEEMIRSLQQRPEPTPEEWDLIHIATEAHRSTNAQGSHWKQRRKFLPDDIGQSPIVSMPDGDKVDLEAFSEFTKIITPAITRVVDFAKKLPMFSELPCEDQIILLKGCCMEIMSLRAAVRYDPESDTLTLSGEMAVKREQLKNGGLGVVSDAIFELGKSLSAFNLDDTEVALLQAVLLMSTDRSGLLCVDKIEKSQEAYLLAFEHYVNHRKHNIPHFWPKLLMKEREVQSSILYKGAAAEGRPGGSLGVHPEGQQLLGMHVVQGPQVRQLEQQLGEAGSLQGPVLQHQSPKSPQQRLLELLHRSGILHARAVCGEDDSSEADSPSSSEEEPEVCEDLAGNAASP

C[C@]12CC[C@H]3[C@@H](CCC4=CC(=O)CC[C@@H]43)[C@@H]1CC[C@@H]2OC(=O)CCc1ccco1
AC50 (PGR (gene 5241) [1]): 2160 nM (active) | outcome (PGR (gene 5241) [2]): inactive | outcome [3]: inactive | outcome [4]: inactive | AC50 (PGR (gene 5241) [5]): 27.5 nM (active) | outcome (PGR (gene 5241) [6]): inactive

Cc1ccc2cc3c(ccc4ccccc43)c3c2c1CC3
outcome [7]: inactive | outcome [8]: inactive | AC50 [9]: 263 nM (active) | outcome [10]: inactive | outcome [11]: inactive

O=C1CN=C(c2ccccc2)c2cc(Cl)ccc2N1CC1CC1
AC50 (PGR (gene 5241) [2]): 23000 nM (active) | outcome [3]: inactive | outcome [4]: inactive | outcome (PGR (gene 5241) [6]): inactive | outcome [12]: inactive | outcome [13]: inactive

CCCCCOC(=O)COc1cc(N2C(=O)C3=C(CCCC3)C2=O)c(F)cc1Cl
outcome [14]: inactive

OCCCCC(O)CO (stereo not given)
outcome [15]: inactive

CCC(C)(C)C(=O)O[C@H]1C[C@@H](C)C=C2C=C[C@H](C)[C@H](CC[C@@H]3C[C@@H](O)CC(=O)O3)[C@H]21
outcome [16]: inactive

Oc1ccc2cc(SSc3ccc4cc(O)ccc4c3)ccc2c1
outcome [17]: inactive

CC[n+]1ccccc1
outcome [18]: inactive | outcome (THRA (gene 7067)): inactive | outcome [19]: inactive | outcome [20]: inactive
